Screening results from PubChem.
Most compounds without a hit are left out; they make up all but 19% or so of the library.
Pf growth 48h: P. falciparum growth inhibition at 48 hours (one generation). P. falciparum luciferase growth in erythrocytes, 48 h. Potency, µM (doses to about 28.7 µM), for inactives: at the highest dose activity change, negative = inhibition, most hits filed as inhibitors. 5.9% of 310,000 active; also: potency is read from the fitted curve at half-maximal effect; % is scaled to controls: 0 for no effect and ±100 for the full control effect
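Luciferase-expressing P. falciparum in infected erythrocytes (2% hematocrit, 0.1% parasitemia final) in RPMI 1640/0.5% Albumax were exposed to compound for 48 hours at 37 C, 5% CO2; growth read as luminescence.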
SARS PLP yeast: inhibitors of SARS-CoV papain-like protease in yeast. Potency, µM (top dose mostly 32.9 µM), inactives show at the top dose activity, positive = growth rescue, most hits filed as activators. 0.19% of 330,000 active. S. cerevisiae expressing SARS-CoV PLpro, growth rescue; calls by dose curve; also: potency is read from the fitted curve at half-maximal effect; 0% is about no effect; nearly all actives have a fitted effect of over 55% in size
Shiga inhibitor: inhibitors of Shiga toxin in Vero cells. 9.2% of 290,000 active. inhibition, % at 38.7 µM. AID 2315. Vero cells, Shiga toxin protein synthesis inhibition reporter; in the data active = inhibition mostly above about 28%, no sharp cut-off; inactive = mostly below about 43%; also: 0% is about no effect
Pf growth 96h: inhibits malaria parasite growth, 96 h; P. falciparum luciferase reporter growth, 96 h; 6.9% of 320,000 active; Potency, µM (highest dose often 28.7 µM), inactives show top-dose activity change, negative = inhibition, most hits filed as inhibitors; also: potency is read from the fitted curve at half-maximal effect; % is scaled to controls: 0 for no effect and ±100 for the full control effect
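Infected RBCs, 2% Hct / 0.05% parasitemia final; luciferase-reporter P. falciparum; cpd 96 h, 37 C, 5% CO2; luciferase detection reagent; luminescence.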
Cycloheximide cs: affects cycloheximide protein synthesis inhibition readout, counter-screen. cell reporter, cycloheximide protein synthesis inhibition counterscreen. max response, %. 12% of 300,000 active; in the data active = max response mostly above about 13%, no sharp cut-off; inactive = mostly below about 14%; also: read at 38.3 µM for the half of the compounds with a filed dose; 0% is about no effect
AMA1 RON2 block: inhibitors of Plasmodium falciparum AMA1-RON2 interaction; AlphaScreen AMA1-biotinylated RON2 peptide binding; Potency, µM (series often up to 58.2 µM), for the others: at the highest dose activity change, negative = inhibition, most hits filed as inhibitors; 0.2% of 360,000 active;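 also: potency is read from the fitted curve at half-maximal effect; 0% = vehicle wells and -100% = peptide control; nearly all actives have a fitted effect of over 45% in size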
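AMA1 (3D7) with his tag at 25 nM final met compounds first, then biotinylated RON2 peptide at 25 nM; detection used donor plus acceptor beads, 10 µg/mL apiece, read by AlphaScreen after 30 min at room temperature.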
* marks the source's active call; other numbers are inactive results; i = inactive; ? = inconclusive; · = no result given; [ ] = remark or other dose. Unless noted, calls follow the shape of the dose curve; as a rule, active = well fitted curve in the direction sought with a large enough effect; inconclusive = small, poorly fitted or top-dose-only effect, or another doubt; inactive = no such curve, though single readings can be large; an effect the other way counts as inactive or inconclusive.

SMILES	Pf growth 48h	SARS PLP yeast	Shiga inhibitor	Pf growth 96h	Cycloheximide cs	AMA1 RON2 block
Nn1c(SCc2cc([N+](=O)[O-])cc3c2OCOC3)nnc1-c1cccnc1	?	-5%	10	?	-3	-1%
CCOc1ccc(C(=O)O[C@H]2[C@H](Cc3ccccc3)NS(=O)(=O)[C@H]3C[C@@H]4C=C[C@]23O4)cc1	2.1µM*	3%	·	4.7µM*	·	21%
CSCc1c(C(=O)Nc2ccc3c(c2)OCO3)oc2ccccc12	6%	-4%	60*	25%	19*	4%
Cc1noc(NS(=O)(=O)c2ccc(NC(=O)c3ccc(OC(C)C)cc3)cc2)c1C	44%	1%	9	6%	-3	-5%
COc1ccc(CCNC(=O)C2=COCCO2)cc1	70%	-8%	66*	90%	24*	4%
COc1ccc(/C=N/Nc2nccnc2Cl)c(OC)c1	-12%	0%	78*	8%	29*	29%
O=C(Nc1ccc(N2CCN(C(=O)c3ccccc3)CC2)cc1)c1ccc(Br)o1	?	-12%	-3	37%	9	7%
CC1Cc2ccccc2N1C(=O)CSc1ccccc1 (stereo unspecified)	-16%	-4%	98	?	51*	6%
CCOC(=O)CC/C(=N\NC(N)=O)c1ccc(OC)c(Cl)c1	37%	-6%	·	56%	·	6%
O=C(N[C@H](CO)Cc1ccccc1)c1ccco1	·	·	·	·	·	-5%
CSCCC(=O)N1CCC(n2nccc2NC(=O)CCCc2ccccc2)CC1	?	2%	21	?	17*	-4%
COc1cc(NC(=O)c2ccccc2)cc(OC)c1	i	-5%	48	·	30*	4%
O=S(=O)(c1ccc(-c2csc(=Nc3ccccc3)n2CCCN2CCOCC2)cc1)N1CCOCC1	?	-3%	-16	-18%	-3	-24%
C=CCN1C(=O)/C(=c2\sc3nc(=O)c(Cc4ccccc4Cl)nn3c2=O)c2ccccc21	-1%	-1%	29	-18%	-3	-19%
CC(C)(C)C(=O)OCC(=O)C1CCC2C3CCC4=CC(=O)CCC4(C)C3CCC12C (stereo unspecified)	-19%	·	-1	?	-2	·
COC(=O)C1=CN(c2ccc(C(C)(C)C)cc2)C(N)=C(C#N)C1c1ccc(OC)cc1 (stereo unspecified)	·	·	·	·	·	6%
O=C(NCc1ccccc1)C(c1cccnc1)N(C(=O)c1csnn1)c1ccccc1 (stereo unspecified)	3%	-4%	-5	12%	-3	0%
O=C(Nc1cccc2nsnc12)c1cc2c(cc1Cl)Sc1nccn1S2(=O)=O	·	·	·	·	·	-13%
O=C1CCCc2oc3c(c21)CCCC3	10%	1%	17	2%	4	-27%
S=C(NCc1ccco1)Nc1ccc(Cl)cn1	29%	-4%	2	46%	8	24%
CN1CCN(C(=O)c2cc(COc3ccccc3)on2)[C@@H](c2ccccc2)C1	?	8%	117*	32%	55*	1%
CCOC(=O)CCNC(=O)c1ccccc1Br	35%	2%	32	4%	3	3%
COC(=O)c1cn(-c2ccccc2)nc1-c1ccncc1	-5%	-4%	19	-1%	-2	-5%
BrC(=C\c1ccccc1)/C=N/n1cnnc1	10µM*	-8%	31*	26%	43*	-4%
CCCS(=O)(=O)N1CCCC(C(=O)Nc2ccc3c(c2)CCC3)C1 (stereo unspecified)	30%	-1%	11	-28%	14	10%
SMILES	Pf growth 48h	SARS PLP yeast	Shiga inhibitor	Pf growth 96h	Cycloheximide cs	AMA1 RON2 block
Cc1[nH]c2ccc(F)cc2c1CCN(Cc1ccncc1)C(=S)Nc1ccccc1	?	-1%	-2	?	-5	7%
O=C(NCCO)c1cc2ccccc2c(=O)s1	45%	-2%	40	7%	8	-4%
O=C(CSc1ccc(Cl)cc1)Nc1ccc(-c2nc3ccccc3[nH]2)cc1	4.1µM*	3%	24	10%	-2	9%[11.6 µM]
O=C(COCC(=O)N/N=C/c1ccc(F)cc1)N/N=C/c1ccc(F)cc1	-8%	23%	10	-29%	1	-4%
C/C(=N\NC(=O)c1nn(C)cc1Br)c1cccc(NC(=O)c2ccncc2)c1	16%	-5%	84*	?	50*	10%
COc1cc(N=c2ssnc2Cl)cc(OC)c1OC	-5%	-24%	-8	24%	-2	-9%
FC(F)(F)c1ccc(Cl)c(N/N=C/c2ccc(N3CCOCC3)s2)c1	?	-22%	-3	7.4µM*	11	-26%
COc1ccc([C@H]2CC(=O)C=C(c3ccc(O)cc3)C2)cc1OC	?	-9%	·	?	·	-14%
Cc1ccc(F)cc1NC(=O)c1sc2ncn(CC(=O)N3CCN(c4ccccn4)CC3)c(=O)c2c1C	12%	-3%	-7	15µM*	-2	13%
O=C(Nc1cccc2ccccc12)c1ccc([N+](=O)[O-])o1	?	-31%	31*	5.2µM*	31*	-1%
CCc1cccc(C)c1NC(=S)N(CCN(C)C)C(C)c1cccnc1 (stereo unspecified)	3%	-2%	-7	?	-2	-4%
S=C(Sc1ccc(Cl)cc1)Sc1ccc(Cl)cc1	6.6µM*	-15%	21	?	21*	·
O=C(NCCCN1CCOCC1)C(c1ccccc1)c1ccccc1	17%	2%	-7	14%	-3	-4%
S=C1SCN(Cc2ccccc2)CN1Cc1ccccc1	?	-12%	-1	6%	-1	85%
Cc1sc(N/N=C/c2cccnc2)nc1-c1ccccc1	9.3µM*	5%	48*	?	25*	13%
O=C(Nc1ccc([N+](=O)[O-])cc1)N1CCc2ccccc2C1	?	-19%	·	47%	38*	-2%
CC(CCc1ccccc1)NC(=O)c1ccc(Br)cc1 (stereo unspecified)	61%	4%	23	?	12	4%
O=C(C1=C[C@H](c2csc3ccccc23)C[C@H](OCc2ccc(CO)cc2)O1)N1CCN(Cc2ccccc2)CC1	?	-4%	-11	9.3µM*	-3	?
CC1CCCCN1Cc1c(O)ccc2c(=O)c(-c3nc4ccccc4s3)coc12 (stereo unspecified)	2.1µM*	0%	61*	10µM*	28*	36%
CCOC(=O)C1(Cc2cccc(Cl)c2)CCCN(C(=O)c2cnn(CC)c2)C1 (stereo unspecified)	-4%	-1%	39*	15%	22*	-5%
O=C(Nc1nnc(-c2ccco2)o1)c1cccc(N2C(=O)CCC2=O)c1	18%	2%	99*	62%	22	42%
Cc1ccc(C(=O)Nc2ccc(F)cc2)o1	34%	-9%	32*	71%	20	4%
COCc1c(CCl)cnc(C)c1O	-26%	-2%	48*	9.3µM*	8.1*	-1%
